This is part of a sample that, as a whole, favours compounds with a hit. Of some 83,000 tested, about 20% had one in any assay.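 A percent growth of 40 corresponds to 60% growth inhibition; 0 means no net growth; -100 means all cells died. Active threshold: below 10.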 A number with no mark means an inactive call. Active and inactive are the calls of the source.
Columns and labels:
Test in all cases: NCI-60 one-dose screen, 48 h (100 = growth as untreated, 0 = no growth, -100 = all killed)
Settings in all cases: 10 µM unless noted
NCI-H23 lung = system: NCI-H23 lung
NCI-H226 lung = system: NCI-H226 lung
NCI-H322M lung = system: NCI-H322M lung
HOP-62 NSCLC = system: HOP-62 NSCLC
NCI-H460 lung = system: NCI-H460 lung
HOP-92 NSCLC = system: HOP-92 NSCLC
NCI-H522 lung = system: NCI-H522 lung
A549/ATCC NSCLC = system: A549/ATCC NSCLC
786-0 renal = system: 786-0 renal
COLO 205 colon = system: COLO 205 colon

| Structure (SMILES) | growth (NCI-H23 lung) | growth (NCI-H226 lung) | growth (NCI-H322M lung) | growth (HOP-62 NSCLC) | growth (NCI-H460 lung) | growth (HOP-92 NSCLC) | growth (NCI-H522 lung) | growth (A549/ATCC NSCLC) | growth (786-0 renal) | growth (COLO 205 colon) |
| --- | --- | --- | --- | --- | --- | --- | --- | --- | --- | --- |
| COc1cc(C(=O)c2cnc(-c3cccc4[nH]ccc34)[nH]2)cc(OC)c1OC | 26.4% | 45.7% | 35.3% | 33.8% | 2.81% (active) | 17.5% | -7.75% (active) | 24.5% | 6.82% (active) | -36.9% (active) |
| O=C(O)c1cn(C2CC2)c2cc(N3CCN(C(=O)Nc4nc(-c5ccc(Cl)cc5)cs4)CC3)c(F)cc2c1=O | 8.09% (active) | 19.7% | 4.8% (active) | 20.5% | 8.14% (active) | -22.2% (active) | -6.18% (active) | 6.96% (active) | 22.6% | 6.21% (active) |
| CCOC(=O)c1c(C)nc2c(c1N)CC(=O)N2Cc1ccc(F)cc1 | 99.8% | 90.8% | 107% | 82.1% | 99.7% | 71.5% | 63.7% | 90.8% | 98.3% | 103% |
| CCOC(=O)c1[nH]c(C)c(C(=O)OCc2ccccc2C#N)c1C | 69% | 100% | 88.4% | 68.7% | 83.4% | 47.4% | 51.8% | 83.6% | 61.2% | 89.8% |
| Cc1cc(C)c(-c2c(N)cc(Br)cc2Br)c(N)c1 | 70.9% | 76.3% | 102% | 39.4% | 83% | -6% (active) | 62.9% | 55.5% | 45.9% | 54% |
| O=C(Nn1c(NCC(=O)N2c3ccccc3Sc3ccccc32)nnc1-c1ccc(O)cc1)c1ccccc1 | 94.4% | 104% | 104% | 99.5% | 105% | 91.2% | 93.1% | 106% | 92.4% | 112% |
| Cn1cc(-c2cc3ncnc(Nc4ccc(CC(=O)Nc5cc(C(C)(C)C)nn5C)cc4)c3s2)cn1 | 60% | 38% | 46.4% | 71% | 43.5% | 70% | 41.5% | 42.1% | 43.7% | 52.9% |
| OC(COc1ccccc1Cl)CN1CCN(c2cccc(Cl)c2)CC1 (stereo not given) | 100% | 96.5% | 108% | 119% | 121% | 79.2% | 88.5% | 101% | 98.3% | 101% |
| CC(C)OC(=O)Nc1ccc(-c2nc(-c3cccc(OCCN4CCOCC4)c3)c(-c3ccnc(Br)c3)[nH]2)cc1 | 33% | 55.3% | 46.5% | 28.4% | 30% | 29.8% | 49.9% | 40% | -33% (active) | -5.63% (active) |
| Cc1nc2ccccc2n1CC1C(=O)NC(=O)NC1=O | 102% | 114% | 95.5% | 105% | 111% | 97.8% | 94.4% | 96.4% | 103% | 115% |
| Cc1cc(N2CCCC2)nc(N(CCCNc2ccnc3cc(Cl)ccc23)Cc2ccccn2)n1 | 59% | 79.8% | 57.1% | 55.6% | 35.6% | 17.4% | 47.3% | 62% | 53.3% | 39.1% |
| Nc1nc(-c2cccc3ccccc23)cc2ccccc12 | 11.1% | -7.36% (active) | 46.5% | 13.7% | 0.0786% (active) | 19% | -34.3% (active) | 28.7% | 20.9% | -18.4% (active) |
| Nc1ccccc1-c1cc2c(c3c1[nH]c1ccccc13)CCCCC2 | 90.5% | 117% | 99% | 105% | 97.2% | 105% | 84.8% | 95.8% | 89.3% | 101% |
| COc1cc(/C=C2\C(=O)Nc3ccc(Br)cc32)cc(OC)c1OC | 63.5% | 77.1% | 76.1% | 85.2% | 73.3% | 48.2% | 47% | -4.21% (active) | 84.9% | 70.8% |
| CN1C(=O)N(C)C2Nn3c(s/c(=C\c4ccccc4)c3=O)=NC21 (stereo not given) | 101% | 94.2% | 97% | 97.8% | 108% | 100% | 87.1% | 94.8% | 101% | 111% |
| O=C(CCOCCNC(=O)COc1ccc2c(c1)OCC(c1ccc(F)cc1)C2=O)NCCCC(O)(P(=O)(O)O)P(=O)(O)O (stereo not given) | 98% | 106% | 102% | 105% | 108% | 120% | 94.9% | 103% | 103% | 112% |
| Oc1c(I)cc(I)cc1CNCCCN(Cc1ccccn1)Cc1ccccn1 | -37% (active) | -78.4% (active) | -75.3% (active) | -52.7% (active) | -57.2% (active) | -76.1% (active) | -56.4% (active) | -51.8% (active) | -95.4% (active) | -34.2% (active) |
| O=c1c2cc(F)ccc2sc2c(NCCN3CCOCC3)nc3ccccc3c12 | 85.1% | 91.3% | 77.8% | 80.9% | 31.8% | 44.6% | 65.6% | 69.3% | 59.2% | 53.2% |
| Nc1nc(Cl)cc(=O)n1Cc1ccccc1 | 88.1% | 87.6% | 89.6% | 97.8% | 105% | 88.3% | 86.7% | 94.6% | 101% | 114% |
| O=C(Nc1ccc(Cl)cc1F)c1cc(Cl)ccc1O | -20% (active) | -9.16% (active) | -11.1% (active) | 7.55% (active) | -5.39% (active) | -21.7% (active) | -3.15% (active) | 7.91% (active) | -0.322% (active) | 22.2% |
| CCOC(=O)C1=C(N)Oc2c(sc3c(C)cccc23)C1c1ccc(Cl)cc1 (stereo not given) | 28.2% | 32.9% | 47.3% | 31.8% | 13.1% | 85% | 23% | 46.2% | 35.7% | 20.3% |
| CCCC1CCC(O)(C(C)(O)C(=O)NC2C(=O)N3NCCCC3C(=O)N(O)C(C)C(=O)N3NCCCC3C(=O)N3NCC(O)CC3C(=O)NC(C)C(=O)OC2C(C)C)OC1CC (stereo not given) | -85.9% (active) | -53.6% (active) | -90.8% (active) | -76% (active) | -82.4% (active) | -61.5% (active) | -25% (active) | -66.4% (active) | -78.6% (active) | -89% (active) |
| COc1ccc2sc3c(NCCO)nc4ccccc4c3c(=O)c2c1 | 96.7% | 98.6% | 97.6% | 96.2% | 107% | 96% | 82.1% | 98.1% | 103% | 111% |
| COc1cc(C2CC(c3ccc(SC)cc3)=NN2C(C)=O)cc(OC)c1OC (stereo not given) | 70.5% | 85.3% | 91% | 80.1% | 48.6% | 83.7% | 35.2% | 58% | 84.6% | 64.6% |
| COc1ccc2c(c1)/C(=C/c1sc(=S)n(Cc3ccco3)c1O)C=N2 | 51% | 71.4% | 89% | 39.6% | 9.07% (active) | 77.5% | 32.5% | 57.9% | 46.2% | 25.4% |
| Cc1ccc2c(n1)C(=O)C(Cl)=C(Nc1ccccc1C(C)C)C2=O | 49.8% | 59.1% | 62.7% | 90.8% | 82.4% | 106% | 39.3% | 94.7% | 91.2% | 116% |
| Cc1cccc2c3c(sc12)C(c1ccc(Cl)cc1)C(C#N)=C(/N=C/c1ccc(Cl)cc1)O3 (stereo not given) | 27.2% | 18% | 49.9% | 42% | 6.47% (active) | 96.5% | 22.8% | 30.9% | 31.9% | 0.544% (active) |
